Among all 320,000 compounds or so, about 3,100 (0.97%) were called active. This is one part of a sample in which actives are shown more often than they occur.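 Rule for the calls: active = mean replicate inhibition of at least 70% and a set share of replicates each scoring 70 or more; inconclusive = meets just one of the two criteria; inactive = fails both criteria.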 Non-standard residues stand in square brackets, D forms with d. Residues, ends and D or L forms follow the SMILES beside them. ξ: configuration not given here. Ac5c = NC1(C(=O)O)CCCC1; ξS = NC(CO)C(=O)O
target: Scavenger receptor class B member 1 (Mus musculus) (UniProt Q61009); assay: inhibitors of SR-BI mediated HDL lipid uptake, primary screen, ldlA[mSR-BI] cells, fluorescence, single point (AID 488896); settings: ldlA[mSR-BI] CHO cells, DiI-HDL uptake fluorescence, 3 h; at 12.5 µM; stronger effect = higher value;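 note: 0% = median of neutral control wells and 100% = median of positive control wells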
Sequence (Q61009 whole entry, looked up): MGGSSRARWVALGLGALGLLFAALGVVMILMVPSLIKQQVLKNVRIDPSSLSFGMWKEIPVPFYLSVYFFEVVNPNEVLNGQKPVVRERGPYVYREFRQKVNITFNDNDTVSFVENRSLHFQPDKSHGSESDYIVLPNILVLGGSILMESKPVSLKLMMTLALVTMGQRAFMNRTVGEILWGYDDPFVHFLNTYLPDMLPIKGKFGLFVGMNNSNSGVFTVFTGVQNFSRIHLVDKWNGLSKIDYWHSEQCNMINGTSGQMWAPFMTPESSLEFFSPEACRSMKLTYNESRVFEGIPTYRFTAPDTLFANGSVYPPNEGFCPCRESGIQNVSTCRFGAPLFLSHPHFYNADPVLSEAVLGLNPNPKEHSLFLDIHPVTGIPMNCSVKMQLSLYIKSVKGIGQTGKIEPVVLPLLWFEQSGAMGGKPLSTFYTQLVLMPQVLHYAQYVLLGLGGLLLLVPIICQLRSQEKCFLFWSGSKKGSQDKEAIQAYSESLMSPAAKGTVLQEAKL

| Compound | inhibition |
| --- | --- |
| NC1=NOC(=O)C1C1CCCCC1 (centres undefined) | -14.7% (inactive) |
| CC(C)(C)C(=O)Nc1cccc(-c2ccc[nH]2)n1 | -5.41% (inactive) |
| COc1ccc(C(=O)Nc2ccc(N3CCC(C)CC3)cc2)cc1Br | 94.5% (active) |
| CN=c1scc(-c2cc(OC)ccc2OC)n1/N=C/c1c(C)[nH]c2ccccc12 | 77.2% (active) |
| O=C(Oc1ccccc1Cl)c1ccc(N2CCOCC2)c([N+](=O)[O-])c1 | 1.4% (inactive) |
| CCN1/C(=C\c2ccc3ccccc3[n+]2CC)Sc2cc(C)ccc21 | 55.6% (inactive) |
| COc1cccc2oc(CCc3ccccc3)cc(=O)c12 | -4.54% (inactive) |
| COC(=O)CC(CC(=O)OC)n1cccc1 | -7.62% (inactive) |
| CCOC(=O)C(CO)NC(=O)C1(NC(C)=O)CCCC1 (centres undefined) (Ac-[Ac5c]-[ξS]-OEt) | -1.77% (inactive) |
| O=C(COc1ccc(/C=N/NC(=O)c2ccc(O)cc2)cc1)Nc1ccc([N+](=O)[O-])cc1 | 24.6% (inactive) |
| COc1cccc(C(=O)NNC(=O)c2cccc(F)c2)c1 | -14.2% (inactive) |
| CC(=O)Oc1ccc(OC(C)=O)c2c1C1C=CC2CC1 | -21.7% (inactive) |
| Cc1cc(C)cc(OCC(=O)Nc2ccc(N3CCOCC3)cc2N2CCOCC2)c1 | 45% (inactive) |
| O=C(Nc1ccc(F)cc1)N1CCN(c2ccc(F)cc2)CC1 | -29.4% (inactive) |
| CCN1/C(=C/C(=S)Nc2ccccc2)Sc2ccccc21 | 80.2% (active) |
| Cc1cccc(NC(=S)N2CCC(C(=O)c3ccc(F)cc3)CC2)c1 | 14.1% (inactive) |
| CCN1C[C@@H]2[C@@H]3C(=O)N(C)C(=O)[C@@H]3[C@](C)(C1=O)N2C(=O)c1ccccc1 | 27.8% (inactive) |
| CC(C)(C)c1cc(C(=O)NN)n(Cc2ccc(Cl)cc2Cl)n1 | 80.1% (active) |
| CC(C)c1cc(N=O)cc(C(C)C)c1O | -19.1% (inactive) |
| CC(C)C(=O)Nc1cccc(NC(=O)c2ccc([N+](=O)[O-])cc2Cl)c1 | -2.31% (inactive) |
| CCOc1ccc(NC(=O)CN2CCN(CC(=O)Nc3ccc(OC)cc3)CC2)cc1 | 77.8% (active) |
| COc1ccccc1C(=O)c1ccccc1C(=O)c1ccccc1 | 6.29% (inactive) |
| COc1ccc(-c2cc(C(=O)Nc3ccccc3O)c3ccccc3n2)cc1 | 41.1% (inactive) |
| O=C(NCCCN1CCOCC1)c1ccc(N2CCCC2)c([N+](=O)[O-])c1 | -14.3% (inactive) |
| Nc1cccc(-c2cc(-c3ccccc3)nc(-c3cccc(N)c3)n2)c1 | 102% (active) |
| CC(=O)c1ccc(NC(=O)C(C)OC(=O)c2ccc(NS(=O)(=O)c3ccc4[nH]c(=O)[nH]c4c3)cc2)cc1 (centres undefined) | 18.7% (inactive) |
| COc1ccc(S(=O)(=O)N2CCCCC2)cc1NC(=O)c1cc([N+](=O)[O-])ccc1N1CCOCC1 | 23.2% (inactive) |

| Compound | inhibition |
| --- | --- |
| COc1ccc(NC(=S)NCC2CCN(c3ccc(OC)cc3)C2)cc1 (centres undefined) | 27.5% (inactive) |
| COc1ccc2c(c1)C(=O)CC(c1ccccc1)O2 (centres undefined) | 17.3% (inactive) |
| Cc1c(NS(=O)(=O)c2cccc(C(=O)Nc3ccc(SC(F)F)cc3)c2)c(=O)n(-c2ccccc2)n1C | 10.9% (inactive) |
| COc1ccc2nc(N3C(=O)C(O)=C(C(=O)c4ccco4)C3c3ccco3)sc2c1 (centres undefined) | -2.11% (inactive) |
| O=C1COc2c1ccc(O)c2O | -17.3% (inactive) |
| CCOC(=O)N1CCN(CC(=O)Nc2ccc(F)cc2)CC1 | -2.83% (inactive) |
| Cc1ccc(NS(=O)(=O)c2ccc(C)c(NC(=O)COc3ccc4ccccc4c3)c2)c(C)c1 | 78.5% (active) |
| CCCCC(=O)Nc1ccccc1N1CCN(c2ccc(F)cc2)CC1 | 34% (inactive) |
| CC1CCCC(NC(=O)c2cc(S(=O)(=O)N3CCCCC3)ccc2Cl)C1C (centres undefined) | 11.2% (inactive) |
| CN(C)c1ccc(C(=S)N2CCN(C(=S)Nc3ccc(Cl)cc3)CC2)cc1 | 95% (active) |
| COc1cc(NC(=O)c2cccs2)ccc1NC(=O)c1ccccc1Cl | 83.3% (active) |
| CCOc1ccc(NC(=O)CN(C)C(=O)Cc2sc(C)nc2-c2ccc(F)cc2)cc1OCC | 73.5% (active) |
| CC[C@@H]1Cc2cc(O)ccc2C2=C1c1ccc(O)cc1C[C@H]2CC | 76.1% (active) |
| C[C@]12CCC(=O)C=C1C=CC1C2CC[C@@]2(C)C1CC[C@@]21CCC(=O)O1 (some centres undefined) | -3.73% (inactive) |
| COc1cc(OC)c(C(=O)Nc2ccccc2-c2ccccc2)cc1OC | 20.8% (inactive) |
| Nc1nc(-c2ccccc2)cc(-c2ccccc2)n1 | 9.59% (inactive) |
| CC(C)Sc1nc(N)nc2c1ncn2C1OC(CO)C(O)C1O (centres undefined) | -12.5% (inactive) |
| O=C(c1cccnc1)N(Cc1ccccc1)C(=O)c1cccnc1 | -2.46% (inactive) |
| CCn1c2ccccc2c2cc(NC(=O)COC(=O)c3cc(S(=O)(=O)N4CCCCC4)ccc3Cl)ccc21 | 77.1% (active) |
| N#CCc1c[nH]c2ccc([N+](=O)[O-])cc12 | -13.4% (inactive) |
| O=C(O)c1ccc(OCC2CCCO2)cc1 (centres undefined) | -17.3% (inactive) |
| NS(=O)(=O)c1ccc(CCNC(=O)c2ccc(Cl)c(S(=O)(=O)N3CCCCCC3)c2)cc1 | 32.8% (inactive) |
| Cn1nc(-c2ccc(Cl)cc2)c2cc(C(=O)NCc3ccco3)sc21 | 90.1% (active) |
| O=C(CNC(=O)c1cc(S(=O)(=O)N2CCOCC2)ccc1N1CCCC1)Nc1ccc(F)c(F)c1 | 12.1% (inactive) |
| COc1ccc(CCN(C(=O)COc2ccccc2)c2nc(-c3ccccc3)cs2)cc1OC | 24.1% (inactive) |
| Cc1cc(OCCCC(=O)Nc2cc(S(=O)(=O)N3CCOCC3)ccc2N2CCOCC2)ccc1Cl | 17.2% (inactive) |
| Cc1ccc(S(=O)(=O)N2CCN(C(=O)c3cc(S(=O)(=O)N4CCOCC4)ccc3F)CC2)cc1 | -4.26% (inactive) |
